NS1 function inh: qHTS Assay for Inhibitors of Influenza NS1 Protein Function; Potency, µM (doses to about 46.1 µM), for the others: top-dose activity, positive = more growth; AID 2326, 2010; 0.4% of 270,000 active; calls by dose curve; also: actives are rising curves; nearly all actives have a fitted effect of over 50% in size
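OD600 was taken as the measure of yeast growth restored by compound in an NS1-expressing S. cerevisiae strain. Cells had been washed out of glucose medium and diluted 1:100 into galactose -URA medium, pH 6.0.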
LmPK inh: qHTS Assay for Inhibitors of Leishmania Mexicana Pyruvate Kinase (LmPK). AID 1721, 2009. Q27686. purified LmPK, Kinase-Glo ATP luminescence, 1 h. Potency, µM (series often up to 57.5 µM), inactives show top-dose activity change, negative = inhibition, hits mostly inhibitors. 0.37% of 290,000 active; also: % is scaled to controls: 0 for no effect and ±100 for the full control effect
Target sequence (Q27686 whole entry, looked up): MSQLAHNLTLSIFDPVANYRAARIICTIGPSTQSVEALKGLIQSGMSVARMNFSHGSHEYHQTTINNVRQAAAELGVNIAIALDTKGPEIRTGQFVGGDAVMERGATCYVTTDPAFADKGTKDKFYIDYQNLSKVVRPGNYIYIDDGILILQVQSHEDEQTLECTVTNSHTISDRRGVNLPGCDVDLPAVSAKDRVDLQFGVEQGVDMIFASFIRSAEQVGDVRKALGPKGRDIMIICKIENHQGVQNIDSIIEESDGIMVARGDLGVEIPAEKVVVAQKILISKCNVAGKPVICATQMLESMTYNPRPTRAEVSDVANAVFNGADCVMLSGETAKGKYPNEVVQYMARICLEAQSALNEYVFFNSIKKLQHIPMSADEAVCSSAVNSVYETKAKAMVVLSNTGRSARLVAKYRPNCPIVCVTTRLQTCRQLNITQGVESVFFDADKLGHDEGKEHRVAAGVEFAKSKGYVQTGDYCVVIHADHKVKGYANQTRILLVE
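Kinase-Glo luminescence read after 1 h RT reaction of 0.1 nM LmPK with 0.5 mM PEP and 0.1 mM ADP. Activity scaled between uninhibited and enzyme-free controls.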
SARS PLpro yeast: qHTS of Yeast-based Assay for SARS-CoV PLP. S. cerevisiae expressing SARS-CoV PLpro, growth rescue. Potency, µM (top dose mostly 32.9 µM), without a hit: at the highest dose activity, positive = growth rescue, most hits filed as activators. 0.19% of 330,000 active. AID 485353, 2010; calls by dose curve; also: 0% is about no effect; nearly all actives have a fitted effect of over 55% in size
Tb PYK inh: qHTS of Trypanosoma Brucei Inhibitors. 0.12% of 410,000 active. TbPYK enzyme, Kinase-Glo Plus ATP luminescence, 45 min. pyruvate kinase (Trypanosoma brucei), Q57TT1. Potency, µM (top dose mostly 76.8 µM), for inactives: at the highest dose activity, negative = inhibition, hits mostly inhibitors; also: % is scaled to controls: 0 for no effect and ±100 for the full control effect; nearly all actives have a fitted effect of over 50% in size
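Luminescent Kinase-Glo Plus end-point after 45 min room-temperature reaction of T. brucei pyruvate kinase started with 130 uM ADP (final). Buffer TEA 50 mM pH 7.2 with KCl, MgCl2, BSA, Tween-20; titration-based qHTS with fitted concentration-effect curves.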
RE007 growth inh: qHTS Assay for Inhibitors of the HIV-1 protein Vpr. AID 651644, 2012. S. pombe RE007 Vpr strain, BacTiter-Glo ATP luminescence, 24 h. 0.21% of 360,000 active. Potency, µM (titrated, usually from 92.2 µM), without a hit: at the highest dose activity change, negative = less growth, usual class: inhibitors; active = well fitted falling curve with a large enough effect; inconclusive = small, poorly fitted or top-dose-only effect; inactive = no such curve, though single readings can be large or run the other way; also: % is scaled to controls: 0 for no effect and ±100 for the full control effect; nearly all actives have a fitted effect of over 50% in size
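Fission yeast strain RE007, carrying one chromosomally integrated HIV-1 vpr copy, was seeded at OD 0.01 in PMG+AL medium with 23 nL pinned compound. After 24 h at 30 °C and 99% humidity, viability was read by BacTiter-Glo luminescence.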
Sm TGR block: qHTS Assay for the Inhibitors of Schistosoma Mansoni Peroxiredoxins. Potency, µM (titrated, usually from 114 µM), inactives show top-dose activity change, negative = inhibition, usual class: inhibitors. AID 485364, 2010. 3% of 360,000 active. purified TGR, DTNB reduction, TNB absorbance 405 nm. Schistosoma mansoni thioredoxin glutathione reductase (TGR), Q962Y6; also: % is scaled to controls: 0 for no effect and ±100 for the full control effect; nearly all actives have a fitted effect of over 60% in size
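First, TGR (20 nM dispensed) and NADPH were mixed with compound. Second, a 15 min room-temperature incubation followed. Third, further NADPH and then DTNB were added to start the reaction. Finally, TNB absorbance was monitored kinetically.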
Active calls of the source: *; ? = inconclusive; / = not tested or not shown; [ ] = another dose, or the depositor's remark. Only some compounds are listed: those with a hit (about 3.3% of all), similar ones and a draw of the others. Unless noted, calls follow the shape of the dose curve; as a rule, active = well fitted curve in the direction sought with a large enough effect; inconclusive = small, poorly fitted or top-dose-only effect, or another doubt; inactive = no such curve, though single readings can be large; an effect the other way counts as inactive or inconclusive. Potency is read from the fitted curve at half-maximal effect.

SMILES	NS1 function inh	LmPK inh	SARS PLpro yeast	Tb PYK inh	RE007 growth inh	Sm TGR block
O=C(CCl)c1ccc2c(c1)CCN2C(=O)C1CCCCC1	/	1.1%	-6.8%	-3.5%	11.2µM*	1.26µM*
O=[N+]([O-])c1ccc(S(=O)(=O)CC(CN2CCCCC2)N2CCCCC2)cc1 (stereo unspecified)	/	4.6%	-0.2%	0.7%	-0.5%	7.94µM*
Cc1ccccc1NC(=O)c1c(C)oc2ccc(O)c(CN3CCCC(C)C3)c12 (stereo unspecified)	/	/	/	2.4%	/	-2.8%
O=C(CCl)N1c2ccccc2SCC1c1ccccc1 (stereo unspecified)	-52.8%	-6.3%	-52.9%	-15.3%	8.0%	2.82µM*
COc1cccc(N2CCN(C(=O)c3ccc4c(Cl)c5c(nc4c3)CCCC5)CC2)c1	/	/	/	-7.9%	/	-0.7%
COc1ccc(-n2c(N)c(C(=O)NCc3ccco3)c3nc4ccccc4nc32)cc1OC	17.7%	4.6%	25.3%	3.9%	0.7%	39.8µM*
COC(=O)c1ccccc1NC(=O)C1CCCN(C(=O)c2cnn(-c3ccc(F)cc3)c2-n2cccc2)C1 (stereo unspecified)	/	/	/	0.1%	/	3.4%
O=C(Nc1c(C(=O)O)oc2ccccc12)c1ccc(C(F)(F)F)cc1	/	/	/	-4.3%	/	3.0%
COc1cccc(-c2nc(S(=O)(=O)c3ccc(Cl)cc3)c(NCc3ccccc3)o2)c1	/	/	/	5.9%	/	-13.2%
O=C(/C=C/c1ccco1)Nc1ccc(C(=O)N2CCOCC2)cc1	8.7%	-6.5%	-11.9%	-19.5%	-10.4%	12.6µM*
COc1ccccc1C(=O)C1CCCN(C(=O)c2ccccc2C(C)=O)C1 (stereo unspecified)	3.6%	-9.1%	-5.2%	0.0%	-3.1%	-8.7%
Cc1nnc(SCC2=C(C(=O)O)N3C(=O)C(NC(=O)C(C)n4nc(C(F)(F)F)cc4C)C3SC2)s1 (stereo unspecified)	/	-1.8%	-0.6%	-5.5%	1.9%	7.08µM*
COc1ccc(/C=C/c2nc3ccccc3n2C)cc1	/	17.8µM*	-21.9%	?	31.6µM*	?
Cc1cc(C)c2c(CC(=O)Nc3ccc(S(=O)(=O)N4CCCC(C)C4)cc3)coc2c1 (stereo unspecified)	/	/	/	-1.0%	/	0.9%
CCCc1c(O)nc(SC2CC(=O)N(c3ccc(C)c(Cl)c3)C2=O)[nH]c1=O (stereo unspecified)	/	/	/	0.8%	?	/
O=C(CCSCCC(=O)NCc1cccs1)NCc1cccs1	0.5%	-1.7%	-1.0%	-2.6%	6.7%	39.8µM*
O=C(/C=C/c1ccccc1)NC(=S)Nc1ccc(N2CCOCC2)c(Cl)c1	-3.6%	4.8%	1.3%	9.1%	13.3%	-0.2%
O=C(NCC(c1ccco1)N1CCOCC1)c1cccc([N+](=O)[O-])c1 (stereo unspecified)	/	8.2%	2.2%	3.6%	-1.1%	-6.8%
C/C(=N\NC(=O)c1ccccc1O)c1cccs1	-18.5%	14.1µM*	-12.3%	-26.1%	-25.3%	3.0%
Cc1oc(-c2ccccc2F)nc1CS(=O)(=O)CC(=O)NC1CCCC1	-2.2%	3.3%	9.5%	-1.2%	2.0%	39.8µM*
COc1cc(C2C3=C(CCCC3=O)Nc3c2c(C)nn3-c2cccc(C)c2)cc(OC)c1O (stereo unspecified)	-23.3%	0.3%	-1.0%	-6.5%	-3.6%	39.8µM*
Cc1ccc(C)c(NC(=O)Cn2c(=O)n(Cc3ccc4c(c3)OCO4)c(=O)c3ccccc32)c1	/	/	/	-1.8%	/	-6.4%
CCC1CCCCN1S(=O)(=O)c1ccc2c(c1)CCN2C(=O)C1CCC1 (stereo unspecified)	-66.5%	3.9%	-5.3%	0.1%	3.0%	-1.1%
CCOC(=O)c1c(C)[nH]c(CCC(=O)Nc2ccccc2C(=O)OC)c1C	/	/	/	-2.1%	/	0.1%

Screening data from PubChem.
